Common to all, as to assay: DAPPL (digital affinity profiling via proximity ligation, sequencing); 10 mM Tris-HCl pH 7.5, 50 mM NaCl, 1 mM DTT, 4% glycerol, room temperature, 30 min; GST-TFs on glutathione beads, 16-mer random dsDNA library, 0.1% formaldehyde crosslink after washing; high values mean tight binding
Conditions in all cases: protein: recombinant; tags: N-terminal GST; dsDNA, one strand shown

One experiment addresses T1, FLI1 (Homo sapiens, UniProt Q01543 1-452).
T1 sequence: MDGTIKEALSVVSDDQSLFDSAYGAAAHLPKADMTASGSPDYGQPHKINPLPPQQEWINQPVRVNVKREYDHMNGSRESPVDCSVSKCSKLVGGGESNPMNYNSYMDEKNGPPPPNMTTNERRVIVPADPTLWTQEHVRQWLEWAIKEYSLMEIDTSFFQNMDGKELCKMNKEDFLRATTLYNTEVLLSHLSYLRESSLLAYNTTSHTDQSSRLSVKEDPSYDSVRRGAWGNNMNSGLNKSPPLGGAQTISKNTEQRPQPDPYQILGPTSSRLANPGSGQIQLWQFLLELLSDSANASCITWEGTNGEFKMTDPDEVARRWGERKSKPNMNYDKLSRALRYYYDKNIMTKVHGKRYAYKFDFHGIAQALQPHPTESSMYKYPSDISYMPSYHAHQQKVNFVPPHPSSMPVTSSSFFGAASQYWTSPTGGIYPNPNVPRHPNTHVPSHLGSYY
A digest of the protocol:
(§1)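 GST fusions of human transcription factors were expressed in yeast and captured with glutathione beads. Once given DNA barcodes and pooled alongside a tag-only sample, they were incubated for 30 min at room temperature with 200 nmole of a random double-stranded 16-mer DNA library in Tris/NaCl/DTT/glycerol buffer, then washed, crosslinked (0.1% formaldehyde), proximity-ligated, PCR-amplified and sequenced on an Illumina NextSeq500. The binding signal of each hexamer is its read frequency for a factor divided by its frequency for the tag-only sample.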

The next experiment concerns the target T2, ELK1 (Homo sapiens, UniProt P19419 1-428).
T2 sequence: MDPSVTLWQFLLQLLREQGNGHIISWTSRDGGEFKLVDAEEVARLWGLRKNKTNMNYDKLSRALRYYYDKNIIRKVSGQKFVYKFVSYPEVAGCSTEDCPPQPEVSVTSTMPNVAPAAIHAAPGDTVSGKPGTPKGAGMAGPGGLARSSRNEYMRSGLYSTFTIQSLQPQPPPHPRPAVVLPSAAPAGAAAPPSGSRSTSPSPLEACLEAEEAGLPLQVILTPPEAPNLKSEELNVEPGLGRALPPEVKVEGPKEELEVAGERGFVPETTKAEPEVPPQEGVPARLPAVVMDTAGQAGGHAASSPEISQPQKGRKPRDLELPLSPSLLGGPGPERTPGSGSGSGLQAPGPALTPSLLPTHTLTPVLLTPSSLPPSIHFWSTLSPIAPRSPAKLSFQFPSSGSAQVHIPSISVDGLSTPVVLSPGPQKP
A digest of the protocol: as §1

A further experiment addresses T3, GABPA (Homo sapiens, UniProt Q06546 1-454).
T3 sequence: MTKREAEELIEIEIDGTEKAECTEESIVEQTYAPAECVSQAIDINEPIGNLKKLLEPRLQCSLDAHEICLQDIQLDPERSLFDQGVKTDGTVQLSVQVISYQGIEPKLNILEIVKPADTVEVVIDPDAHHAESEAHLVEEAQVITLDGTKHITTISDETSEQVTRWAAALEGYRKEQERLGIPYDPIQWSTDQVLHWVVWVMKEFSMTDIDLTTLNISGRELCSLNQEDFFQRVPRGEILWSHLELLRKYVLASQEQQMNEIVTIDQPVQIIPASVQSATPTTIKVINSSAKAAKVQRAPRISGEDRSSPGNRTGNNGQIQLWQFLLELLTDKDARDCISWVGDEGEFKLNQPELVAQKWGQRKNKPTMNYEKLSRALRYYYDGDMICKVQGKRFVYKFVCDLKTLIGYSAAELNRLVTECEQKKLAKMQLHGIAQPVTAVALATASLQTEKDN
In short, it runs like this: as §1

The next experiment deals with T4, ERG (Homo sapiens, UniProt P11308 1-479).
T4 sequence: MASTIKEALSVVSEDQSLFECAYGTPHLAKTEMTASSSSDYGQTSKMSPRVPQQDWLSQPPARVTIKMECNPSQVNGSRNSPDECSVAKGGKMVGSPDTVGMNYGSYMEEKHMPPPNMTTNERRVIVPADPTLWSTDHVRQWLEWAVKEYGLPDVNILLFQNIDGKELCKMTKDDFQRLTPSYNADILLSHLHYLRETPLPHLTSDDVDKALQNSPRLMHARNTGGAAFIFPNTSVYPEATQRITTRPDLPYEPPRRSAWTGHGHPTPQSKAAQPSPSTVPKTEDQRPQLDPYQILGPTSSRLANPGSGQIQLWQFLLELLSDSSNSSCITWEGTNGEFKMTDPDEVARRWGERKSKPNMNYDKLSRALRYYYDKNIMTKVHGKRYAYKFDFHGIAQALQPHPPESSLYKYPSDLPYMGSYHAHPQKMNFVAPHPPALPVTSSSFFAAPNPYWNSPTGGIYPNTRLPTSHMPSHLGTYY
In short, it runs like this: as §1

The target in the next experiment is ELF1 (Homo sapiens, UniProt P32519 1-619). A digest of the protocol: as §1
ELF1, sequence (P32519 whole entry): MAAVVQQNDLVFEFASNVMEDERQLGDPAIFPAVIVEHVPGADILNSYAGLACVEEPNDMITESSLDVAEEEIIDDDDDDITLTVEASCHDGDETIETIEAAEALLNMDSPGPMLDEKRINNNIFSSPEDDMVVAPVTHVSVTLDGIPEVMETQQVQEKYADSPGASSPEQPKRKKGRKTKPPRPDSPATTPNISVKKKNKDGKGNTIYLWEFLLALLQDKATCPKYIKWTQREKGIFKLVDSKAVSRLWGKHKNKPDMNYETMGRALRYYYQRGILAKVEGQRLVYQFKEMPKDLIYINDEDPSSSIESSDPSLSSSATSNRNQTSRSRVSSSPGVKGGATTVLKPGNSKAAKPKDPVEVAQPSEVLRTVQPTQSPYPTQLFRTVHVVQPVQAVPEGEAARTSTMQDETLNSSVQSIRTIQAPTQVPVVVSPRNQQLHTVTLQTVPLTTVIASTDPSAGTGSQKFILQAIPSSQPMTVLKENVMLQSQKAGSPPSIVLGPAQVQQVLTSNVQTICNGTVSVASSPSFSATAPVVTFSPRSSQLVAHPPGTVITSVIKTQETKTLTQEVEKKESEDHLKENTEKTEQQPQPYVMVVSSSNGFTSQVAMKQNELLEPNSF
Another experiment addresses T5, EHF (Homo sapiens, UniProt Q9NZC4 1-300).
T5 sequence: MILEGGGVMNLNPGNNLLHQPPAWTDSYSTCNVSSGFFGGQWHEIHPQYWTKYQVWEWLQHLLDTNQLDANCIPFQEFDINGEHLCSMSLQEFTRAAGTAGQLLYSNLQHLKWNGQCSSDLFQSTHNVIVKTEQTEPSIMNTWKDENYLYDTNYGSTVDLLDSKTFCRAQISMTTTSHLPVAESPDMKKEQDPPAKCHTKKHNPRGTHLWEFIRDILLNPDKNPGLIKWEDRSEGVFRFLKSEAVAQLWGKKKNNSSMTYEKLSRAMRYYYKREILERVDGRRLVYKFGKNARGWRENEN
A digest of the protocol: as §1

Another experiment concerns the target SPI1 (Homo sapiens, UniProt P17947 1-270). In short, it runs like this:
as §1

Another experiment addresses SPIB (Homo sapiens, UniProt Q01892 1-262). In short, it runs like this:
as §1

Another experiment has as its target T6, ELK3 (Homo sapiens, UniProt P41970 1-407).
T6 sequence: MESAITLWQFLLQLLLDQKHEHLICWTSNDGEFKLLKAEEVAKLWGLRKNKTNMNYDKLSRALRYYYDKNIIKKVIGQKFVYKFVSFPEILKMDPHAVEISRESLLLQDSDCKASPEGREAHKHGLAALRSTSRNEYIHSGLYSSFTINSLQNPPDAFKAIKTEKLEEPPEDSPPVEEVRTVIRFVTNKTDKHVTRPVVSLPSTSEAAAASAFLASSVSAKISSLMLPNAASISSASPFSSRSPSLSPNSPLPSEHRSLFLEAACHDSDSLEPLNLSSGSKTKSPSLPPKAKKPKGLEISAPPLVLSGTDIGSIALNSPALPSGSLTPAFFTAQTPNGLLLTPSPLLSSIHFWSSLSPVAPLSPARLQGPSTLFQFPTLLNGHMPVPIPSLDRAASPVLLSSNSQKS
A digest of the protocol:
as §1

The next experiment concerns the target T7, FEV (Homo sapiens, UniProt Q99581 1-238).
T7 sequence: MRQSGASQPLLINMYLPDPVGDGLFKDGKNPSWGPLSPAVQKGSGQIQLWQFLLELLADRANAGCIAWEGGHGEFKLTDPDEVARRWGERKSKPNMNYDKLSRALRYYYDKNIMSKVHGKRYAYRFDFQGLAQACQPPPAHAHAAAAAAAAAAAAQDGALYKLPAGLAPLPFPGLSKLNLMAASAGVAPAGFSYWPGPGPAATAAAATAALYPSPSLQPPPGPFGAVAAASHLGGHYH
In short, it runs like this: as §1

A further experiment addresses ETV5 (Homo sapiens, UniProt P41161 1-510). In short, it runs like this:
as §1

The next experiment concerns the target T8, SPIC (Homo sapiens, UniProt Q8N5J4 1-248).
T8 sequence: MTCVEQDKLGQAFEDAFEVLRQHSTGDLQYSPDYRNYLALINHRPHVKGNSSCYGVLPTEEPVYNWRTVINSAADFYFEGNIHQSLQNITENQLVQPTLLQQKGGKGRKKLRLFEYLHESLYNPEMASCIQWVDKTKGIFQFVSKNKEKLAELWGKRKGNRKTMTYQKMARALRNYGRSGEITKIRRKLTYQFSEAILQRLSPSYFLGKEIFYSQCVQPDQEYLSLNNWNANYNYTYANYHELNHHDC
A digest of the protocol:
as §1

The target of the next experiment is ELF4 (Homo sapiens, UniProt Q99607 1-663). In short, it runs like this:
as §1

A further experiment addresses T9, ELK4 (Homo sapiens, UniProt P28324-2 1-405).
T9 sequence: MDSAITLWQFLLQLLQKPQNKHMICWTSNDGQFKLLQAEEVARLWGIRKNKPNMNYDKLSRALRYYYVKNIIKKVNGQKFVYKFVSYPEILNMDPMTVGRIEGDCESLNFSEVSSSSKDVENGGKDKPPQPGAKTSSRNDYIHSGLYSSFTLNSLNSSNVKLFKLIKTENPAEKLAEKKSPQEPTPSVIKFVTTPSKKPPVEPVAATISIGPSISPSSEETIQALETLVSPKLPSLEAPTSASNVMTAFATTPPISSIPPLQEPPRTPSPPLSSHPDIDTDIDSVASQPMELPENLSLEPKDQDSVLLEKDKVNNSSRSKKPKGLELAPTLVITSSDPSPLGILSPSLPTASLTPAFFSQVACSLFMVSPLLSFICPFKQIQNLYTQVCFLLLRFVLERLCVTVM
In short, it runs like this: as §1

In another experiment the target is T10, ETV2 (Homo sapiens, UniProt O00321 1-342).
T10 sequence: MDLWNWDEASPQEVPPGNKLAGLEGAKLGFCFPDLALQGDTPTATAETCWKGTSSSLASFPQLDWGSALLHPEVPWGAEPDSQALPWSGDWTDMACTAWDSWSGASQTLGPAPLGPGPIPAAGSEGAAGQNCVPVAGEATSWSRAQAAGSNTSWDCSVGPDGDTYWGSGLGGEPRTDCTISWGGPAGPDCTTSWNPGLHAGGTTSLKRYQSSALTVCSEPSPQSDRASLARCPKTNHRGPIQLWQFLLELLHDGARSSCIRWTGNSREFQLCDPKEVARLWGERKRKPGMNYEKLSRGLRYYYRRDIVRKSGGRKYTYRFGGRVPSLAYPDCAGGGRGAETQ
In short, it runs like this: as §1

A further experiment concerns the target T11, ELF3 (Homo sapiens, UniProt P78545 1-371).
T11 sequence: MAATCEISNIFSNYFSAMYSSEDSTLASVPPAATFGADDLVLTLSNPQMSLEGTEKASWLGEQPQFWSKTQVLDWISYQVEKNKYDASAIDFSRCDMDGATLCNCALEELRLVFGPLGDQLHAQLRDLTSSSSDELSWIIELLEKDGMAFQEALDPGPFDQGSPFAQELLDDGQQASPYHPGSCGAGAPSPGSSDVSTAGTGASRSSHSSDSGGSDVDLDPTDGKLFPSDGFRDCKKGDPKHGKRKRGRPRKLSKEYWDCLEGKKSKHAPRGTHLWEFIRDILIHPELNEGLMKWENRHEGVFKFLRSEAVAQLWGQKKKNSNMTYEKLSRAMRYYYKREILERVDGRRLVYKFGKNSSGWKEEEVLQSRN
In short, it runs like this: as §1

A further experiment has as its target ETV1 (Homo sapiens, UniProt P50549 1-477). A digest of the protocol: as §1

ETV5, sequence (P41161 whole entry): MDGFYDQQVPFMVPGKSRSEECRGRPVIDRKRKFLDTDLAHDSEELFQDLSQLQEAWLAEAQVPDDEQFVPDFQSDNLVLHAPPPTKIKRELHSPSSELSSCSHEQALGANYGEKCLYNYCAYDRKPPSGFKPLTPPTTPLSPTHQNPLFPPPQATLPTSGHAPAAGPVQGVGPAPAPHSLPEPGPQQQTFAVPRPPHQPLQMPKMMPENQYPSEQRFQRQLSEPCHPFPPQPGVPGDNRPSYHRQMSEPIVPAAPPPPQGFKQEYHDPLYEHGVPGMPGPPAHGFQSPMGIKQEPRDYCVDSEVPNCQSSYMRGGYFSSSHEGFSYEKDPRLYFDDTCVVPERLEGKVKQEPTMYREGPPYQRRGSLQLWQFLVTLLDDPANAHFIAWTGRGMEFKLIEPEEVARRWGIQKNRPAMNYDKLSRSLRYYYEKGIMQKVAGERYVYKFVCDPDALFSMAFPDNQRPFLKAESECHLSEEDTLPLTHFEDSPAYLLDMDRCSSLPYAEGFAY
SPIB, sequence (Q01892 whole entry): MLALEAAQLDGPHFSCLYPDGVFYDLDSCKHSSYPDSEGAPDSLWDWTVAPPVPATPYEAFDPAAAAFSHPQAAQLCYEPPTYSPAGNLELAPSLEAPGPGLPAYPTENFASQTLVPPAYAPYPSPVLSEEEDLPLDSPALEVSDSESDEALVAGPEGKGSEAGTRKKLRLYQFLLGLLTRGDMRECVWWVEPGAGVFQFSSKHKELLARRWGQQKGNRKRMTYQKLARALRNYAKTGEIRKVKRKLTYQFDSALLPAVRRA
ETV1, sequence (P50549 whole entry): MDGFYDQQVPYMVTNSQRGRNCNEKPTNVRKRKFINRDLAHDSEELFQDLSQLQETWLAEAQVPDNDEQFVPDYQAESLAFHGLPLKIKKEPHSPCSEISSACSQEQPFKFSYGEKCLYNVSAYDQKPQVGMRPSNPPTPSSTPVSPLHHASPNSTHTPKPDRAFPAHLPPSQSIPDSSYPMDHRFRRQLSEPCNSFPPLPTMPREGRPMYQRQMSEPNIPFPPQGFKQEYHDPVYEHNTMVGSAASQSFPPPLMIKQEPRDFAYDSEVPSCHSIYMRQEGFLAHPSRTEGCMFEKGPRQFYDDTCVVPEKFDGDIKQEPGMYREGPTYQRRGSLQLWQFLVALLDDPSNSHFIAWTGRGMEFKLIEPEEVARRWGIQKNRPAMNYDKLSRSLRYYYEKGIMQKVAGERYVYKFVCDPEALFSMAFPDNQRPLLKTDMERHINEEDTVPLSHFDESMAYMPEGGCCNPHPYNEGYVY
ELF4, sequence (Q99607 whole entry): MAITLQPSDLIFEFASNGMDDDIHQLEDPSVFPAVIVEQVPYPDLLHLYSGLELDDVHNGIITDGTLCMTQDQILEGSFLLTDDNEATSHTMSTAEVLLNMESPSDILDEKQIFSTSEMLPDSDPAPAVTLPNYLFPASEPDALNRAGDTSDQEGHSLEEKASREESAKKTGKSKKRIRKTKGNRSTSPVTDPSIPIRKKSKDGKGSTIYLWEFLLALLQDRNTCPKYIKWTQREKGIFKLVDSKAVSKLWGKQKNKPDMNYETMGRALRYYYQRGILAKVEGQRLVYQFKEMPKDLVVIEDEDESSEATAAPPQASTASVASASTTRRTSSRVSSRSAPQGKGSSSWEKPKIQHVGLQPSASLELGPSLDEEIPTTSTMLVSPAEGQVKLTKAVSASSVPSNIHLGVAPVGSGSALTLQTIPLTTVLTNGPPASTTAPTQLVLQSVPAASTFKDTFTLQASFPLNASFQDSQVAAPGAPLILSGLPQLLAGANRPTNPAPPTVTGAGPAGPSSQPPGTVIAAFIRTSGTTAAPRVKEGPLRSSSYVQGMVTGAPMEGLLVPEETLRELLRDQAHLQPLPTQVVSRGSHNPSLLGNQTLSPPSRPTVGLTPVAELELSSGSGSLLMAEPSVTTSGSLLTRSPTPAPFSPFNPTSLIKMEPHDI

On to ACAACC, for which the binding signal in the experiment with FLI1 is 1.25 fold enrichment (6-mer frequency, TF over GST control); with ELK1, 1.28 fold enrichment (6-mer frequency, TF over GST control); in the experiment with GABPA it was 1.21 fold enrichment (6-mer frequency, TF over GST control); in the experiment with ERG, 1.22 fold enrichment (6-mer frequency, TF over GST control); with ELF1, 1.16 fold enrichment (6-mer frequency, TF over GST control); with EHF it was 1.29 fold enrichment (6-mer frequency, TF over GST control). Moreover, the binding signal in the experiment with SPI1 was 1.2 fold enrichment (6-mer frequency, TF over GST control); in the experiment with SPIB it was 1.28 fold enrichment (6-mer frequency, TF over GST control); with ELK3, 1.28 fold enrichment (6-mer frequency, TF over GST control); in the experiment with FEV it was 1.34 fold enrichment (6-mer frequency, TF over GST control); in the experiment with ETV5 it was 1.27 fold enrichment (6-mer frequency, TF over GST control); in the experiment with SPIC it was 1.19 fold enrichment (6-mer frequency, TF over GST control). For the same sequence, the binding signal in the experiment with ELF4 was 1.19 fold enrichment (6-mer frequency, TF over GST control); with ELK4 it was 1.19 fold enrichment (6-mer frequency, TF over GST control); with ETV2, 1.26 fold enrichment (6-mer frequency, TF over GST control); with ELF3, 1.26 fold enrichment (6-mer frequency, TF over GST control); in the experiment with ETV1, 1.23 fold enrichment (6-mer frequency, TF over GST control).

The values above are taken from publication PMC7862700, “An all-to-all approach to the identification of sequence-specific readers for epigenetic DNA modifications on cytosine”.
